# Data reported in the supplement of paper PMC9135407.
# Values joined by “and” are separate entries in the source; they are usually repeats but may differ in a detail not shown here. Identical values can stand only once. Counter-ions that a name gives are not always drawn. The campaign covered roughly 5,800 compounds. About 620 (11%) showed activity. For the sample, actives were picked, then their nearest neighbours and some compounds at random. Values without a mark were called inactive.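 The calls were made as follows: active = score above a cut-off or among the top three wells of a plate; in these data no inactive exceeds 0.85.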
# Test system: primary human hepatic stellate cells (donor 1)
# Assay: scaled lipid accumulation score (0 = DMSO-like, 1 = nortriptyline-like); higher = stronger HSC inactivation (lipid re-accumulation), active = hit call of the paper
# Conditions: 48 h
# [1] = library stock concentration: 10 mM
# [2] = library stock concentration: 3.33 mM
# [3] = library stock concentration: 1 mM
# [4] = library stock concentration: 400 uM
# [5] = library stock concentration: 2 mM
# [6] = library stock concentration: 80 uM
smiles,measurement,setting,value
O=C(c1cccnc1)N1CCOCC1,scaled lipid accumulation score,[1],0.163
COC(=O)[C@]12CCC(C)(C)C[C@H]1[C@H]1C(=O)C=C3[C@@]4(C)C=C(C#N)C(=O)C(C)(C)[C@@H]4CC[C@@]3(C)[C@]1(C)CC2 [Bardoxolone Methyl],scaled lipid accumulation score,[2],0.195
same,scaled lipid accumulation score,[1],0.183
CC(C)OC(=O)CCC/C=C\C[C@@H]1[C@@H](/C=C/[C@@H](O)COc2cccc(C(F)(F)F)c2)[C@H](O)C[C@@H]1O,scaled lipid accumulation score,[1],≤ 0
O=C(/C=C\n1cnc(-c2cc(C(F)(F)F)cc(C(F)(F)F)c2)n1)NNc1cnccn1,scaled lipid accumulation score,[2],≤ -0.009
same,scaled lipid accumulation score,[1],0.384
CC1(C)S[C@@H]2[C@H](NC(=O)[C@H](NC(=O)N3CCN(S(C)(=O)=O)C3=O)c3ccccc3)C(=O)N2[C@H]1C(=O)O [Mezlocillin Sodium],scaled lipid accumulation score,[2],≤ 0
same,scaled lipid accumulation score,[1],0.043
C[C@@H](CN1CCC(n2c(=O)[nH]c3cc(Cl)ccc32)CC1)NC(=O)c1ccc2ccccc2c1,scaled lipid accumulation score,[3],0.02
O=C(NCCN1CCC(n2c(=O)[nH]c3cc(Cl)ccc32)CC1)c1ccc(F)cc1 [Halopemide],scaled lipid accumulation score,[3],≤ 0
C[C@@H](CN1CCC(n2c(=O)[nH]c3cc(Cl)ccc32)CC1)NC(=O)c1ccc2ccccc2c1.Cl,scaled lipid accumulation score,[1],1.12 (active)
"Brc1ccc(C2CN3CCSC3=N2)cc1 (single isomer, unassigned; (-)) [(-)-p-Bromotetramisole Oxalate]",scaled lipid accumulation score,[2],≤ -0.009
same,scaled lipid accumulation score,[1],0.192
C=CCNC(=O)c1cc([N+](=O)[O-])cc2c(=O)[nH]c(Nc3ccc(Cl)c(Cl)c3)nc12,scaled lipid accumulation score,[1],0.02
Cc1nc(-c2ccccc2)c(-c2ccncc2)o1,scaled lipid accumulation score,[2],≤ 0
CO[C@@H](C(=O)N1Cc2[nH]nc(NC(=O)c3ccc(N4CCN(C)CC4)cc3)c2C1)c1ccccc1 [listing 1 of 2 here],scaled lipid accumulation score,[4],≤ -0.005
same,scaled lipid accumulation score,[5],≤ -0.005
same,scaled lipid accumulation score,[2],0.533
same,scaled lipid accumulation score,[1],0.779
CO[C@@H](C(=O)N1Cc2[nH]nc(NC(=O)c3ccc(N4CCN(C)CC4)cc3)c2C1)c1ccccc1 [listing 2 of 2 here],scaled lipid accumulation score,[1],0.915 (active)
CCc1cccc(CC)c1NC(=O)N1Cc2[nH]nc(NC(=O)c3ccc(N4CCN(C)CC4)cc3)c2C1,scaled lipid accumulation score,[2],0.21
same,scaled lipid accumulation score,[1],0.34
O=C1c2c(O)cc(O)cc2O[C@H](c2ccc(O)c(O)c2)[C@H]1O,scaled lipid accumulation score,[1],≤ 0
OCc1ccccc1O [Salicyl alcohol],scaled lipid accumulation score,[1],≤ 0
same,scaled lipid accumulation score,library stock concentration: 16.1 mM,≤ 0
COc1ccc(S(=O)(=O)N(CCO)c2ccccc2CN(C)CC=Cc2ccc(Cl)cc2)cc1.O=P(=O)OO.[H] [KN-93 Phosphate],scaled lipid accumulation score,[1],1.07 (active)
COc1ccc(S(=O)(=O)N(C(C)=O)c2ccccc2/C=C/c2cc[n+]([O-])cc2)cc1,scaled lipid accumulation score,[6],≤ -0.016
same,scaled lipid accumulation score,[4],≤ -0.016
same,scaled lipid accumulation score,[5],≤ -0.016
same,scaled lipid accumulation score,[2],≤ 0
same,scaled lipid accumulation score,[1],≤ 0 and 0.15
COc1ccc(S(=O)(=O)N(CCO)c2ccccc2CN(C)C/C=C/c2ccc(Cl)cc2)cc1 [KN-93 Phosphate],scaled lipid accumulation score,[2],0.441
CCCCCCCC/C=C\CCCCCCCC(=O)N[C@@H](CO)C(=O)O [N-Oleoyl-L-Serine],scaled lipid accumulation score,[3],≤ 0
CCCC1([C@H](O)C/C=C/[C@H]2[C@H](O)CC(=O)[C@@H]2CCCCCCC(=O)OC)CCC1 [Butaprost],scaled lipid accumulation score,[3],≤ 0
CC/C=C\C/C=C\C/C=C\C/C=C\C/C=C\CCCCCC(=O)O [Docosapentaenoic Acid],scaled lipid accumulation score,[3],≤ 0
CC/C=C\C/C=C\C/C=C\C/C=C\C/C=C\CCCCCC(=O)O [Docosapentaenoic acid],scaled lipid accumulation score,[3],≤ -0.021
COc1cc2nccc(Oc3ccc(NC(=O)NC4CC4)c(Cl)c3)c2cc1C(N)=O [Lenvatinib (E7080)],scaled lipid accumulation score,[2],0.055
same,scaled lipid accumulation score,[1],≤ 0
"COc1cc2nccc(Oc3ccc(NC(=O)Nc4cc(C)on4)c(Cl)c3)c2cc1OC [AV951 (KRN951, Tivozanib) (2 mM)]",scaled lipid accumulation score,[5],≤ -0.005
"COc1cc2nccc(Oc3ccc(NC(=O)Nc4cc(C)on4)c(Cl)c3)c2cc1OC [AV951 (KRN951, Tivozanib) (10 mM)]",scaled lipid accumulation score,[1],0.775
COc1cc2nccc(Oc3ccc(NC(=O)Nc4cc(C)on4)c(Cl)c3)c2cc1OC [Tivozanib (AV-951)],scaled lipid accumulation score,[2],0.068
same,scaled lipid accumulation score,[1],0.098
COc1cc2nccc(Oc3ccc(NC(=O)Nc4ccc(F)cc4F)c(F)c3)c2cc1OC [listing 1 of 3 here],scaled lipid accumulation score,[1],1.05 (active)
COc1cc2nccc(Oc3ccc(NC(=O)Nc4cc(C)on4)c(Cl)c3)c2cc1OC [VEGFR Tyrosine Kinase Inhibitor IV],scaled lipid accumulation score,[2],≤ 0
COc1cc2nccc(Oc3ccc(NC(=O)Nc4ccc(F)cc4F)c(F)c3)c2cc1OC [listing 2 of 3 here],scaled lipid accumulation score,[1],1.22 (active)
"COc1cc2nccc(Oc3ccc(NC(=O)Nc4cc(C)on4)c(Cl)c3)c2cc1OC [AV951 (KRN951, Tivozanib) (0.4 mM)]",scaled lipid accumulation score,[4],≤ -0.005
COc1cc2nccc(Oc3ccc(NC(=O)NC4CC4)c(Cl)c3)c2cc1C(N)=O,scaled lipid accumulation score,[4],0.067
same,scaled lipid accumulation score,[5],≤ -0.005
same,scaled lipid accumulation score,[1],≤ -0.005
COc1cc2nccc(Oc3ccc(NC(=O)Nc4cc(C)on4)c(Cl)c3)c2cc1OC,scaled lipid accumulation score,[6],0.016
same,scaled lipid accumulation score,[4],≤ 0
same,scaled lipid accumulation score,[5],0.009
same,scaled lipid accumulation score,[1],0.246
COc1cc2nccc(Oc3ccc(NC(=O)Nc4ccc(F)cc4F)c(F)c3)c2cc1OC [listing 3 of 3 here],scaled lipid accumulation score,[2],0.473
COc1cc(Oc2ccnc3cc(OC)c(OC)cc23)ccc1NC(=O)NC(C)c1nccs1 (stereo not given),scaled lipid accumulation score,[6],≤ -0.016
same,scaled lipid accumulation score,[4],≤ -0.016 and ≤ -0.005
same,scaled lipid accumulation score,[5],≤ -0.016 and ≤ -0.005
same,scaled lipid accumulation score,[1],0.713 and 0.552
CC(=O)N(O)[C@@H]1c2cc(C#N)ccc2OC(C)(C)[C@H]1O,scaled lipid accumulation score,[1],≤ 0
O=C(O)CCC/C=C\C[C@@H]1[C@@H](/C=C/C(F)(F)COc2ccccc2)[C@H](O)C[C@@H]1O [Tafluprost (free acid)],scaled lipid accumulation score,[3],0.007
